# aSyn UTR act: Activators via SNCA 5'UTR binding, MLPCN. activity score, % (tested at 7.5 µM), hits read low. alpha-synuclein 5'UTR reporter, activators screen. 7.1% of 300,000 active; in the data active = activity score below about -60%
# Active calls of the source: *. A selection follows.
SMILES,aSyn UTR act
CCOc1ccc(-c2cc(C(=O)OC)[nH]n2)cc1,-103.2*
O=Nc1c(-c2ccccc2)cc2ccccn12,-211.2*
O=C(CSc1cccs1)Nc1cccc2ccccc12,-112.4*
O=C(COc1ccc2cc(Br)ccc2c1)N1CCCC1,-62.0*
O=C(Nc1ccccc1)C1=C[C@H](c2ccc(C(F)(F)F)cc2)C[C@H](OCCCCO)O1,-91.2*
CCSc1nnc(-c2ccc(OC)cc2)o1,-185.9*
CCS(=O)(=O)N1CCC(C(=O)Nc2ccc3c(c2)CCC3)CC1,-83.4*
S=C(Nc1ccc2c(c1)OCCO2)Nc1ccc2c(c1)OCO2,-75.3*
COc1ccc(-c2nnc(SCC(=O)c3cccs3)o2)cc1,-140.2*
Cc1cccc(Nc2nnc(SCC(=O)Nc3cccc(S(=O)(=O)N4CCCCC4)c3)s2)c1,-151.6*
CC(C)CCNc1nc(N)c([N+](=O)[O-])c(NCC2CCCO2)n1 (stereo not drawn),61.6
COc1ccc(N=C2S/C(=C\c3ccc(N4CCOCC4)o3)C(=O)N2CCc2c[nH]c3ccccc23)cc1,-113.0*
O=c1c2ccccc2c(C=Nc2cccc(O)c2)c(O)n1-c1ccc2c(c1)OCO2,-150.7*
O=C(N/N=C/C(Br)=C/c1ccccc1)C(O)c1ccccc1 (stereo not drawn),-74.3*
CCNC(=S)Nc1ccc(OCc2nc3ccccc3s2)cc1,-89.7*
Cc1ccc(/C(C#N)=C\c2ccc(N3CCOCC3)o2)cc1,-312.5*
COc1cc(OC)c(NC(=O)c2cccc(F)c2)cc1Cl,-63.9*
Cc1ccc(S(=O)(=O)Nc2ccc(NC(=O)Nc3ccc(F)cc3F)cc2)cc1,78.5
Cn1nnnc1SCc1ccc(C(=O)Nc2ccc(Br)cc2)cc1,-185.7*
CCc1ccc(NC(=O)CSc2ccccn2)cc1,-74.0*
CCCN(CCC)S(=O)(=O)c1ccc(C(=O)Nc2nnc(-c3cccc(OC)c3)o2)cc1,69.9
Fc1ccc2nc(Nc3nc4cc5c(cc4s3)OCO5)sc2c1,-232.3*
O=C(CSc1nnc(NC2CCCCC2)s1)Nc1ccc2c(c1)C(=O)c1ccccc1C2=O,-120.5*
CC(=O)c1ccc(OCc2cc(C(=O)N(C)Cc3ccccn3)no2)cc1,-64.9*
C/C(=N/Nc1ccc([N+](=O)[O-])cc1)c1ccc(C)cc1C,-89.1*
SMILES,aSyn UTR act
S=C(Nc1ccc2c(c1)OCO2)Nc1ccccc1Cl,-84.9*
Cc1ccc(NC(=O)c2cc(C)n(-c3ccccc3)c2C)cc1,105.6
CN(C)c1ccc(/C=N/N2CCN(c3ccccn3)CC2)cc1,-125.8*
COc1cc(-c2nc(-c3ccccn3)no2)cc(OC)c1OC,-162.6*
Oc1ccc(C=Nc2ccccc2-c2nc3ccccc3[nH]2)cc1,-142.0*
c1ccc(-n2ncc3c(NCC4CCCO4)ncnc32)cc1 (stereo not drawn),-132.1*
O=C(Nc1ccc2c(c1)CCC2)c1cccc(F)c1,-143.2*
Cc1c(N/N=C(\C#N)C(=O)c2ccc(Cl)cc2)c(=O)n(-c2ccccc2)n1C,86.3
O=C(OCc1ccccc1)c1ccc2c(c1)-c1ccccc1C2=O,-194.1*
COc1cc(/C=N/n2cnnc2)ccc1OS(=O)(=O)c1ccccc1[N+](=O)[O-],-177.8*
Cc1ccccc1NC(=S)Nc1ccc2cn[nH]c2c1,-104.4*
CC(C)C[C@@H](CSc1ccccc1)N1CCN(CC(C)C)CCC1=O,-175.1*
CCS(=O)(=O)N1Cc2ccccc2CC1C(=O)Nc1nc2c(C)cccc2s1 (stereo not drawn),-68.8*
Cc1cc(C)nc(Nc2nc3ccccc3s2)n1,-176.9*
CCCC1(C)Nc2ccccc2-c2nc3ccccc3n21 (stereo not drawn),-95.7*
COc1ccc(/C=C/c2noc(-c3ccccc3O)n2)cc1,-93.5*
Cc1cccc(-c2noc(-c3ccccc3C(=O)NCc3ccco3)n2)c1,-61.8*
Cc1ccc(/C=N/Nc2ncnc3nc[nH]c23)cc1,-63.3*
O=C(COc1ccc(F)cc1Br)NCc1ccccn1,-88.4*
CCOC(=O)c1sc(NNC(=O)c2ccc(F)cc2)nc1C,-76.1*
COc1ccc(OC)c2nc(-c3ccc4c(c3)OCO4)ccc12,-89.5*
O=C(Nc1cc(Br)ccc1O)c1cc(-c2cccs2)on1,-146.8*
Cc1ccn(-c2cc(O)c(-n3ccc(C)n3)cc2O)n1,-84.6*
COc1ccc(-c2oc3ccc(N4CCOCC4)cc3c2C#Cc2ccc(N)cc2)cc1,-91.6*
Nn1c(SCc2ccc(F)cc2)nnc1-c1ccccn1,-68.3*
SMILES,aSyn UTR act
N=c1c2c(n(Cc3cccc(Cl)c3)c3c1CCC3)CCCC2,54.6
CCN(CC)C(=O)CSc1ncnc2sc(-c3ccccc3)cc12,-168.5*
CCCCOc1ccc(NC(=O)C(=O)NCCCn2ccnc2)cc1,66.1
CCOc1ccc2nc(N=NC3=C(O)CC(C)(C)CC3=O)sc2c1,-97.8*
CCCCOc1ccc(C(=O)N2CCCCCC2)cc1,-80.5*
Cc1[nH]nc(Nc2ccccc2)c1[N+](=O)[O-],-72.4*
COc1ccc(-n2ncc(Cl)c(Cl)c2=O)cc1,-154.5*
Cc1cccc(-c2nnc(-c3ccccc3)o2)c1,-126.8*
Cc1ccc(NC(=O)/C=C/c2ccc(Cl)cc2)nc1,-157.7*
c1ccc2cc(OCc3nc4ccccc4[nH]3)ccc2c1,-166.5*
CC1CCC/C(=N\NC(=S)Nc2ccccc2)C1 (stereo not drawn),-94.0*
O=C(N/N=C\C=C\c1ccc([N+](=O)[O-])o1)c1cccs1,-62.5*
COC(=O)CCC(=O)Oc1ccc(OC(=O)CCC(=O)OC)cc1,-61.5*
CC(=O)N(Cc1ccc(F)cc1)C1=C(NCc2ccccc2)C(=O)c2ccccc2C1=O,91.7
CCS(=O)(=O)N1Cc2ccccc2CC1C(=O)Nc1cccc(OC)c1 (stereo not drawn),-87.4*
COc1ccc(NC(=O)c2ccc3c(c2)OCO3)cc1[N+](=O)[O-],-192.3*
CCc1nnc(NC(=O)C=C(C)C)s1,-140.2*
CN(C)CCCN(C(=O)c1ccc2c(c1)CCCC2)c1nc2c(F)cccc2s1,-157.2*
Cc1cccc(NC(=O)CSc2nnc(-c3ccccc3C)o2)c1,-93.5*
COC(=O)c1sc(NC(=O)CSc2nnnn2C)nc1C,-73.5*
Cc1cccc(NC(=O)c2ccc(N3CCCCC3)c([N+](=O)[O-])c2)n1,-156.9*
O=C(Nc1ccc(-c2ccc(N3CCCCC3)nn2)cc1)c1ccco1,-130.8*
C=CC(=O)N=c1sc2ccccc2n1-c1ccccc1,69.7
Cc1[nH]c(N=Nc2ccccc2)nc1N=Nc1ccccc1,62.7
CCOC(=O)c1c(C)[nH]c(C(=O)OCc2ccccc2)c1C,-165.4*
SMILES,aSyn UTR act
C(=N\Nc1nc(-c2ccccc2)cs1)/c1ccco1,-350.7*
Brc1ccccc1/C=N/Nc1ccc2ccccc2n1,-256.3*
COc1ccc(-c2nc(-c3ccc(NC(=O)c4ccncc4)cc3)no2)cc1OC,-155.0*
O=C(O)c1ccc(N=Nc2c(O)[nH]c3cc(Cl)ccc23)cc1,-294.4*
COc1ccc(OC)c(C=Nc2ccccc2-c2nc3ccccc3[nH]2)c1,-212.5*
COc1cccc(N2CCN(C(=O)c3ccc(CS(=O)c4ccccc4Cl)o3)CC2)c1 (stereo not drawn),110.4
CC(=O)N(C(C)=O)c1ncc2c([nH]c3ccccc32)c1C#N,64.8
O=C(CCOc1ccccc1F)N1CCN(c2ccccc2O)CC1,-75.0*
COC(=O)c1sc2nc3c(cc2c1N)CCCC3,-143.1*
C/C(=N\NC(=O)COc1ccc(C(C)(C)C)cc1)c1cc2ccccc2o1,-109.3*
CCC(=O)Nc1ccc(OCc2nc3ccccc3s2)cc1,-124.7*
Cc1ccc(-c2nc3ncccc3o2)cc1N,-105.6*

# Screening data as filed in PubChem.
